The source of these data is ChEMBL document CHEMBL3988442, “University of Dundee, Small-Polar-MMV Screening Library” (2021).

Screen size: about 48,000 compounds; about 13,000 (27%) showed an effect of 50% or more. The list shows a part of the results.

This assay deals with Wolbachia pipientis. In words: Anti-Wolbachia Cell-Based Screen. In kind it is functional. Details: scale not given: in the data most compounds retested in dose-response had high values. The settings on record: 5 µM.
As to `Cc1ccc(CN2CC3(CCN(C(=O)c4cccnc4)C3)C2)o1.O=C(O)C(F)(F)F.O=C(O)C(F)(F)F`, the “Percent Effect” value is given as 90.74%. For `CCCS(=O)(=O)N1CCN(CCOC)c2nc(C)ccc2C1.O=C(O)C(F)(F)F` the value was 12.9%; for `CO[C@H]1CCN(C2CCC2)[C@@H]2CN(Cc3ccncc3)C[C@H]12.O=C(O)C(F)(F)F.O=C(O)C(F)(F)F.O=C(O)C(F)(F)F`, 1.676%. As to `Cl.O=C(C1CC1)N1CCOC2(CCNCC2)C1`, the “Percent Effect” value is 99.53%. The value for `CC(C)N1CCCC(Cc2nccnc2Cl)C1` (centres undefined) was 102.4%; that for `O=c1[nH]ccn1CCCN1CC=C(c2cnn(-c3ccccc3)c2)CC1` was 2.052%; that for `Cc1cnc(N2CCOC3(CCCN(CC(=O)N(C)C)C3)C2)nc1.O=C(O)C(F)(F)F.O=C(O)C(F)(F)F` (centres undefined) was -7.39%. As for `CN(Cc1cncnc1)[C@H]1CN(Cc2ccco2)[C@@H]2CCCO[C@@H]21`, the “Percent Effect” value was -12.03%.

For `CCC(O)Cn1cc(C2=CCN(Cc3ccc(OC)cc3)CC2)cn1` (centres undefined), the “Percent Effect” value came out at -14.61%. Turning to `CCN1CCC2(COCc3c(C)nc(N(C)C)nc32)C1` (centres undefined), the “Percent Effect” value was 108.4%. For `COc1ccc(CC(=O)N2CCN(Cc3ccco3)C[C@@H]2C)cc1` the value was 137.5%; for `CCN1CCC2(COCc3c(C)nc(N4CCOCC4)nc32)C1` (centres undefined), 5.011%; for `Cc1ccc(CN2CCC3(CC2)C(=O)N(C)c2ccccc23)s1.O=C(O)C(F)(F)F`, -4.693%. Take `CCCn1ncc(CN2CCCC(C(=O)c3ccc(Cl)cc3C)C2)c1C` (centres undefined): the “Percent Effect” value was -13.45%. For `CN(C)c1ncc2c(n1)C1(CCN(CC3CC3)C1)COC2.O=C(O)C(F)(F)F` (centres undefined) the value was -11.31%; for `O=C(O)C(F)(F)F.O=C(O)C(F)(F)F.O=C(O)C(F)(F)F.c1cncc(CN2CCO[C@H]3[C@H](OCCN4CCCC4)CC[C@@H]32)c1`, 103%. For `CCN1CCN(c2ccc(C(=O)NCCOC)cc2F)CC1`, the “Percent Effect” value is listed as -17.47%.

In the case of `O=C(O)C(F)(F)F.OCCN1CCOC2(CCCN(c3ncc(F)cn3)C2)C1` (centres undefined), the “Percent Effect” value is 13%. The value for `CN(C)C(=O)C1CCC2(CCNCC2)C1.O=C(O)C(F)(F)F` (centres undefined) was -33.97%; that for `CC(C)(C)n1cc(C2=CCN(CCc3ccccc3)CC2)cn1` was -9.314%; that for `Cc1cc(N2CCC(NC(C)Cc3ccsc3)CC2)nc(N)n1` (centres undefined) was -1.435%. For `COc1cccc(Cn2cc(C3=CCN(CC(=O)N(C)C)CC3)cn2)c1`, the “Percent Effect” value is recorded as 105.2%. For `COCCN1CCC2(C1)CN(c1ncccn1)C2.O=C(O)C(F)(F)F` the value was -10.62%; for `O=C(COc1ccc(F)cc1)N1CCCSCC1CN1CCOCC1` (centres undefined), -0.3394%. In the case of `CN(C)C[C@@H]1C[C@@H]2CN(c3ncc(F)cn3)CC[C@@H]2N1C.O=C(O)C(F)(F)F.O=C(O)C(F)(F)F.O=C(O)C(F)(F)F`, the “Percent Effect” value was -18.44%. The value for `O=C(c1ccncc1)N1CCN2C[C@H](Oc3cncnc3)C[C@H]2C1` was 8.644%; that for `O=C(O)C(F)(F)F.O=C(O)C(F)(F)F.c1cncc(OC[C@@]23CCC[C@@H]2CN(C2CCOCC2)C3)c1` was 96.07%; that for `OCCN1CCN(Cc2cc3c(cc2Br)OCCO3)CC1` was 1.369%.

As to `Cc1ccc(C(=O)N2C[C@H]3CNC[C@H]3C2)cn1`, the “Percent Effect” value is 11.13%. For `CCOC(=O)[C@@H]1[C@@H](c2ccccc2)CN2CCN(C(=O)N(C)C)C[C@H]12` the value was 91.13%. For `CNS(=O)(=O)CC(=O)NC(C)Cc1cccc(Cl)c1` (centres undefined) the value was -8.41%; for `CC(Cc1ccccn1)N(C)Cc1ccc2c(c1)CCO2` (centres undefined), 27.39%; for `O=C(Cc1ccccn1)N1C[C@H]2CN(Cc3ccccn3)C[C@H]2C1`, 97.89%.

As to `CC(C)N1C(=O)C2(CCN(C)CC2)c2cc(F)ccc21.Cl`, the “Percent Effect” value is -32.23%.

For `O=C(O)C(F)(F)F.O=C(O)C(F)(F)F.c1ccc(CN2CCN3C[C@H](Oc4cncnc4)C[C@H]3C2)nc1`, the “Percent Effect” value stood at 117.2%. For `O=C(O)C(F)(F)F.O=C(O)C(F)(F)F.O=C(c1cccnc1)N1CCN2C[C@H](Oc3cncnc3)C[C@H]2C1` the value was -8.279%; for `NC(=O)CN1CCCN(C(=O)Cc2ccc3c(c2)OCO3)CC1`, -4.573%; for `O=C(O)C(F)(F)F.O=C(O)C(F)(F)F.c1cncc(OC[C@]23COC[C@H]2CN(Cc2cccs2)C3)c1`, -9.167%. The value for `Cc1nc(C2CCN(C(C)C)CC2)sc1Br` was 83.07%. For `Cc1cccc(CN2CCN(C(=O)N(C)C)[C@@H]3CS(=O)(=O)C[C@@H]32)n1` the value was -5.175%; for `Cc1[nH]c2c(C)cccc2c1CC(=O)N(C)CCN(C)C.O=C(O)CC(O)(CC(=O)O)C(=O)O`, 103%; for `O=C(NC[C@]12COC[C@H]1CN(Cc1ccncc1)C2)c1ccno1.O=C(O)C(F)(F)F.O=C(O)C(F)(F)F`, -6.901%. On to `Cc1ccccc1C1(CN)CCCCC1`, for which the “Percent Effect” value was found to be 0.8163%. For `CC(=O)NC[C@H]1C[C@@H]2CCN1C[C@@H]2c1cc(-c2cccs2)nn1C` the value was -4.622%; for `CN(C)[C@@H]1CN(C(=O)Cc2ccccc2)[C@@H]2CCCO[C@H]12.O=C(O)C(F)(F)F`, 100.5%; for `CCN(C)c1nccc(N2CCN[C@H]3CS(=O)(=O)C[C@H]32)n1`, -8.792%.

In the case of `O=C(O)C(F)(F)F.c1cnc(N2CCOCC3(CN(Cc4ccsc4)CCO3)C2)nc1` (centres undefined), the “Percent Effect” value is on record as -6.179%. For `Cc1ccc2c(n1)N(CC1CC1)CCN(S(=O)(=O)C1CC1)C2.O=C(O)C(F)(F)F` the value was 2.676%.

For the molecule `CCCn1nc(C)c(-c2cncn2CC2(N(C)C)CCC(C)CC2)c1C` (centres undefined), the “Percent Effect” value worked out at 117%. For `Cc1cc(N2CCCC2c2cccnc2)nc(C)n1` (centres undefined) the value was -8.687%; for `O=C(O)C(F)(F)F.O=C(O)C(F)(F)F.c1ccc(CN2C[C@H]3CCC[C@@]3(COCC3CCOCC3)C2)nc1`, 5.827%; for `OC[C@@H]1[C@@H](c2ccccc2)CN2CCN(c3ccccn3)C[C@H]12`, 121.4%. For `Cc1nc(CN2CCN(C(=O)COc3c(C)ccc(C)c3C)CC2)no1` the value was 0.1735%; for `Cc1nc(CN2CCC23CCN(C(=O)c2ccncc2)CC3)cs1`, -6.735%. For `Cl.Cl.Fc1ccc2c(c1)C1(CCNCC1)CC2NC1CC1` (centres undefined) the value was 108.3%.

For `COCCN1CCC2(COCc3c(C)nc(N(C)C)nc32)C1` (centres undefined), the “Percent Effect” value is on record as 5.948%. The value for `COc1cc(CNC(C)Cn2cccn2)cc(OC)c1` (centres undefined) was 102.9%. On to `CCS(=O)(=O)N1CCOC2(CCCN(Cc3ccccn3)C2)C1.O=C(O)C(F)(F)F` (centres undefined), for which the “Percent Effect” value is given as 109.8%. The value for `CCS(=O)(=O)N1CCc2c(CN3CCOCC3)cncc2C1.Cl.Cl` was 105.6%. For `Cn1ccnc1CN1CCC2(CC(=O)N(c3ccccn3)C2)C1.O=C(O)C(F)(F)F.O=C(O)C(F)(F)F` (centres undefined) the value was -3.39%; for `COCCO[C@@H]1C[C@H]2CN(C(=O)c3ccc(C)nc3)CCN2C1`, -21.72%.

Turning to `CC(C)(C)n1cc(C(=O)O)c(-c2ccc(F)cc2F)n1`, the “Percent Effect” value came to 0.2477%. For the molecule `O=C(O)C(F)(F)F.O=C(O)C(F)(F)F.c1ccc(OC[C@]23COC[C@H]2CN(Cc2ccoc2)C3)nc1`, the “Percent Effect” value is -16.38%.

Consider `CCN1CCc2[nH]cnc2C12CCN(c1ccc(Cl)cn1)CC2`, for which the “Percent Effect” value is 20.82%. For `Cl.NC1(c2nc(C(F)(F)F)cc(=O)[nH]2)CCCC1` the value was -15.07%. The value for `CN1CCC(N2CCOC3(CCCC3)C2)C1=O` (centres undefined) was 17.36%; that for `O=C(O)C(F)(F)F.O=C(O)C(F)(F)F.O=C1CC2(CCN(CC3CC3)C2)CN1c1cccnc1` (centres undefined) was 7.384%; that for `CNC(=O)CN1CC[C@H]2CN(C(=O)c3ccc(C)nc3)C[C@H]2C1.O=C(O)C(F)(F)F` was -24.07%. The value for `CC(Cn1cncn1)NCc1csc2c1CCCC2` (centres undefined) was -14.34%. In the case of `Cl.O=C(Nc1ccccc1)C1=NOC2(CCNCC2)C1`, the “Percent Effect” value is listed as -4.719%. The value for `CN1C[C@@H]2COC[C@]2(C(=O)NCc2cccs2)C1` was -12.7%; that for `O=C(O)C(F)(F)F.O=C(O)C(F)(F)F.O=C1N(c2ccsc2)CCC12CCCN(Cc1cccnc1)C2` (centres undefined) was 4.008%; that for `Fc1cnc(N2CCC3(CC2)CN(Cc2cccs2)CCO3)nc1.O=C(O)C(F)(F)F.O=C(O)C(F)(F)F` was 98.63%.

For `CC(C)N1CCCC(Cc2nccnc2Cl)CC1` (centres undefined), the “Percent Effect” value worked out at 83.32%.

For `COc1cccc(Cn2cc(C3=CCN(CCO)CC3)cn2)c1`, the “Percent Effect” value stood at 104.2%. For `CN(C)CCN1CCN(Cc2ccco2)Cc2cccnc21.O=C(O)C(F)(F)F.O=C(O)C(F)(F)F.O=C(O)C(F)(F)F` the value was 95.25%. The value for `Fc1cnc(N2CCO[C@H]3CN(CC4CCC4)C[C@H]32)nc1` was -20.13%; that for `c1ccc(-c2cc(CN3C[C@H]4CC[C@H]3C4)on2)cc1` was 0.1259%.

As to `CC(C)[C@@H]1CN(C(=O)C2(c3ccccc3)CCN(C)CC2)C[C@H]1N(C)C`, the “Percent Effect” value was determined as -1.656%.

As to `O=C(O)C(F)(F)F.O=C(O)C(F)(F)F.c1cncc(OC[C@@]23CCC[C@@H]2CN(CC2CCOCC2)C3)c1`, the “Percent Effect” value is listed as 108.6%. Take `O=C(O)C(F)(F)F.O=C(O)C(F)(F)F.O=C(O)C(F)(F)F.c1cc(CN2CCN3C[C@H](Oc4cncnc4)C[C@H]3C2)ccn1`: the “Percent Effect” value was determined as 106.9%. Take `O=C(NCc1cccnc1)[C@H]1CN2CCC1C[C@@H]2Cn1cc(CO)nn1` (some centres undefined): the “Percent Effect” value is given as 4.498%. The value for `COC(=O)CCC(=O)NC(C)Cc1ccccc1Br` (centres undefined) was 5.861%; that for `Cc1cnc(N2CC[C@H]3[C@H](C[C@@H](CN(C)C)N3C)C2)nc1.O=C(O)C(F)(F)F.O=C(O)C(F)(F)F.O=C(O)C(F)(F)F` was -11.75%; that for `CCc1nc(CNC(C)Cn2cccn2)cs1` (centres undefined) was 2.575%. The value for `Cc1ccccc1-n1nc(C)c(CN(C)C(C)Cc2ccccn2)c1C.O=C(O)CC(O)(CC(=O)O)C(=O)O` (centres undefined) was 108.5%; that for `CC[C@H]1CN2CC[C@H]1C[C@@H]2CNCc1ccc2c(c1)OCO2` was 5.104%.

As for `O=C(C[C@@H]1COC[C@H]2CN(Cc3cccnc3)C[C@@H]12)N1CCCC1.O=C(O)C(F)(F)F.O=C(O)C(F)(F)F`, the “Percent Effect” value was determined as 109.1%. For `O=C1[C@@H]2CCN(C3CCC3)C[C@@H]2OCCN1Cc1ccncc1`, the “Percent Effect” value came to -0.008003%.
